Screening data deposited in PubChem by several laboratories.
FXIIa mix inh = blocks human factor XIIa in pooled compound mixtures; P00748; inhibition, % at 5 µM; purified FXIIa, fluorogenic substrate; 62,000 compounds, 0.2% hits;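 also: 0% = enzyme without compound and 100% = no enzyme blank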
D1 mod = allosterically modulates the human D1 dopamine receptor. P21728. HEK293 D1, CRE-luciferase, dopamine EC30 potentiation; actives deviate in either direction. B-score at 10 µM. 58,000 compounds, 5.9% hits. AID 641;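 active = luminescence count or its row- and column-corrected plate score outside the 99.7% band of the plate's sample wells, on either side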
Target sequence (P21728 whole entry, looked up): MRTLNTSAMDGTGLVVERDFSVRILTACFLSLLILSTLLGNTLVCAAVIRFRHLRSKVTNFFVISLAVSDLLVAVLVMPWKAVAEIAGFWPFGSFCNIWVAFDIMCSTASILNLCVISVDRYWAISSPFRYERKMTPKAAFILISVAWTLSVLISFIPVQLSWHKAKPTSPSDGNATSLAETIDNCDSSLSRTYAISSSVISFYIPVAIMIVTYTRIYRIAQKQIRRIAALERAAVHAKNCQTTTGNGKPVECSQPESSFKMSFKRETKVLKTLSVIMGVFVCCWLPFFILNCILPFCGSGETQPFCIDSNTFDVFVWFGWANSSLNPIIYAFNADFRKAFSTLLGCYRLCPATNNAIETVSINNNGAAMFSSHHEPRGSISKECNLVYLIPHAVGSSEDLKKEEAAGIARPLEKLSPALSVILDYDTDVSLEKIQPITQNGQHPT
FXIa inh mix = blocks human factor XIa in pooled compound mixtures | AID 680 | 62,000 compounds, 0.19% hits | inhibition, % at 5 µM | P03951 | purified FXIa, fluorogenic substrate;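 also: each value is inhibition by a whole ten-compound pool holding the compound; 0% = enzyme with no mixture and 100% = wells lacking enzyme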
DAT uptake mod = modulates human dopamine transporter uptake under cocaine | LLC-PK1 hDAT cells, [14C]-dopamine uptake with cocaine IC80; actives deviate in either direction | B-score at 10 µM | Q01959 | 110,000 compounds, 1.3% hits;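 active = Z score or B-score, a plate-position-corrected score, falls beyond the plate's 99.7% confidence bounds, in either direction; inactive = both scores lie inside the 99.7% bounds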;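 also: scored against the spread of the other compound wells on the same plate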
M1 agonist = activates the M1 muscarinic receptor; CHO-M1 cells, Fluo-4 calcium fluorescence, agonist mode; hits give high values; B-score at 10 µM; 64,000 compounds, 3% hits;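 active = fluorescence rise, raw or as B-score row- and column-corrected plate score, outside the 99.7% band of its plate's samples, either direction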
M1 antagonist = antagonists of rat M1 muscarinic receptor. CHO-M1 cells, Fluo-4 calcium, ACh EC80 antagonist mode; hits give low values. P08482. 64,000 compounds, 3.4% hits. AID 628. B-score at 10 µM;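 active = calcium fluorescence response, raw or row-and-column corrected B-score, differing from the plate sample mean either way at a set confidence level, mostly lower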
Starred values were filed as active, the others as inactive; . = no result shown. Shown are actives, neighbours in structure and some others; about 7.4% of the full set was active somewhere. Rule as the data show it, unless noted: active = inhibition above about 20% (passing the limit was not always enough); inactive = the rest.

SMILES | FXIIa mix inh | D1 mod | FXIa inh mix | DAT uptake mod | M1 agonist | M1 antagonist
CCCCC(C(=O)NC(=O)NCc1ccccc1)N1C(=O)c2ccccc2C1=O (stereo not given) | . | . | . | 0.88 | . | .
Cc1ccc(-c2cc(C(=O)N3CCCC3)no2)cc1 | -5 | -5.2* | 1 | 1.7 | 0.63 | 0.95
Cc1ccc(-n2c(-c3ccncc3)nnc2-c2cccs2)cc1 | 2 | 7* | 4 | 0.16 | 0.97 | 0.91
CCn1c(SCC(=O)N/N=C/c2ccc(OC)c(OC)c2)nc2ccccc21 | . | . | . | 4.2* | . | .
c1ccc(C2=Nn3c(nnc3-c3n[nH]c4c3CCC4)SC2)cc1 | 6 | -3.6* | 8 | 0.33 | -0.14 | 0.36
Cc1ccccc1NC(=O)Cc1nnc(SCc2ccc(Cl)c(Cl)c2)n1C | . | . | . | 1.5 | . | .
CC1=Nn2c(nnc2-c2cccs2)SC1 | . | . | . | -3.4* | . | .
N#CCSc1nc2sc3c(c2c(=O)n1C1CCCCC1)CCCC3 | . | . | . | -0.95 | 0.11 | 0.19
CCN(CC)C(=O)CSc1nc2ccccc2c(=O)n1CC | . | . | . | -0.27 | . | .
CCOc1ccc(C(=O)CSc2nnc(C3CC3)n2C)cc1 | . | . | . | -0.51 | . | .
Cn1nc(C(=O)N2CCc3ccccc3C2)c2ccccc2c1=O | . | . | . | 0.78* | . | .
CC(COc1ccccc1)NC(C)C(O)c1ccc(O)cc1 (stereo not given) | -7 | -2.5 | 3 | -0.94 | -2.8 | 0.056
Cc1cc(S(=O)(=O)N(Cc2ccccn2)Cc2ccco2)ccc1-n1cnnn1 | -5 | 0.21 | 1 | 2.6* | -0.88 | -0.058
Cc1ccc(N2C(=O)CC(Cn3nc(C)cc3C)C2=O)cc1 (stereo not given) | . | . | . | 0.099 | -1 | 0.32
CCCOc1ccc(-c2nnc(-c3ccco3)o2)cc1 | 0 | -4.7* | 4 | 1.2 | 0.52 | -0.11
CCOc1ccc(N=CC2=C(O)CC(C)(C)CC2=O)cc1 | 2 | 0.85 | 7 | -0.8 | -0.22 | 0.13
CCc1ccc2c(c1)c1nc(C)sc1n2CC(=O)OC | . | . | . | 1.2 | . | .
O=C(C1=C[C@H](c2ccccc2)C[C@H](OCc2ccc(CO)cc2)O1)N1CCN(Cc2ccccc2)CC1 | . | . | . | 2.8* | . | .
C=CCNC(=O)NS(=O)(=O)c1ccc(C)cc1 | 2 | -1.2 | 22* | -1.6 | 0.74 | -0.45
OCCNc1nc(-c2ccccc2)c2ccccc2n1 | . | 3.2 | . | . | -1.5 | -0.4
COc1cccc(Oc2ccc(N)cn2)c1 | 23* | -0.33 | -9 | -0.74 | -0.23 | 0.97
Cn1c(=O)c2c(nc(Br)n2C)n(C)c1=O | 9 | -1.6* | 0 | -0.077 | -0.019 | 0.69
CCOc1ccc(-c2nc(N)ncc2-c2ccccc2)c(O)c1 | 7 | -0.8 | -2 | -0.041 | -0.097 | -0.018
CCCn1c2ccccc2c2nnc(SCC(=O)Nc3cc(C)on3)nc21 | . | . | . | -0.072 | . | .
O=C(Cc1ccccc1F)Nc1nc(-c2cccs2)cs1 | 2 | 0.31 | 6 | 3.4* | -0.17 | -1
SMILES | FXIIa mix inh | D1 mod | FXIa inh mix | DAT uptake mod | M1 agonist | M1 antagonist
Cc1noc(NS(=O)(=O)c2ccc(NC(=O)CSc3nc4ccccc4[nH]3)cc2)c1C | 5 | -0.00039 | 8 | 1.1 | -0.013 | 0.62
Cc1cc(-c2ccccc2)c2c3c(c(-c4ccccc4)n2n1)c(=O)n(C)c(=O)n3C | . | . | . | 0.045 | . | .
Nc1cnc(CNc2ccccc2Cl)cn1 | . | . | . | -0.0034 | . | .
CCN1CCN(c2cc(C)c3cc(NC(=O)c4ccncc4)ccc3n2)CC1 | 4 | -0.072 | 3 | 1.7 | 0.34 | -0.56
Clc1cccc2sc(N3CCCCC3)nc12 | 8 | 0.62 | 9 | 0.34 | 1.5 | -0.72
Cc1cc(C(=O)CSc2nc3ccccc3[nH]2)c(C)n1C | 4 | -2.9* | 5 | 1.3 | -0.031 | -0.032
CS(=O)(=O)NCCCNc1c(Cl)cccc1[N+](=O)[O-] | . | . | . | -0.82 | . | .
O=C(CSc1nnc(C2CC2)n1Cc1ccccc1)c1ccc(S(=O)(=O)N2CCOCC2)cc1 | 10 | 0.21 | -14 | -0.17 | 0.0074 | -0.84
Cc1cnc(C(=O)OCC(=O)N2CCN(C(=O)c3ccco3)CC2)cn1 | 5 | -0.31 | 2 | 0.16 | -0.24 | -0.012
C/C(CC(=O)Nc1ccccn1)=N\NC(=O)C(=O)Nc1ccccc1C | . | . | . | 3.2* | . | .
Cc1ccc2nc(NC(=O)c3cccs3)sc2c1 | 6 | -2.8 | 1 | 0.77 | 0.91 | 1
CCC(=O)Nc1cccc(NC(=S)NC(=O)c2ccccc2Cl)c1 | . | . | . | 2.7* | . | .
O=C(Nc1c(F)c(F)c(F)c(F)c1F)C1CCCCC1 | -50 | -0.6 | 1 | -0.4 | 0.03 | -0.34
CC1CCc2nn(CC(=O)NCCC3=CCCCC3)cc2C1 (stereo not given) | 7 | 0.69 | -8 | 7.5* | 0.64 | 0.46
CN(c1ccc(OCC(=O)N2CCCCC2)cc1)S(=O)(=O)c1cccs1 | 7 | . | 8 | 3* | 0.24 | -0.68
Cc1ccc(-c2noc(CNCCCN(C)C)n2)cc1 | 13 | 0.0042 | 3 | -1.1 | 0.0073 | -0.6
CCOC(=O)c1c(CN2CCN(C)CC2)oc2ccc(O)cc12 | -1 | -0.15 | 4 | -0.95 | 0.076 | -1
CCC(C)n1c(SCC(=O)NC(=O)Nc2ccc3c(c2)OCCO3)nc2ccccc2c1=O (stereo not given) | 1 | -0.1 | 10 | -1.1 | -0.85 | -0.46
O=c1cc(CN2CCN(Cc3ccccc3)CC2)c2cc(Cl)ccc2o1 | 2 | -4.2* | -7 | -0.53 | 0.39 | -0.62
Cc1c(Cl)cccc1-n1c(SCC(=O)N(C)Cc2ccccc2)nnc1-c1ccncc1 | . | . | . | 3.8* | . | .
O=S(=O)(Nc1nnc(-c2ccccc2)s1)c1ccc(Cl)cc1 | 6 | -0.48 | 10 | -3* | 0.015 | 0.1
CC1(C)Cc2nc(N)c(C(=O)NCCO)cc2CO1 | . | . | . | 0.15 | 0.94 | 6.6*
COc1cc([N+](=O)[O-])cc(CN2CCCCC2)c1O | . | . | . | -1.2* | . | .
CCn1c(SCC(=O)c2ccc(O)c(O)c2)nnc1-c1ccc(C)cc1 | . | . | . | -0.86 | . | .
FC(F)(F)c1cc(CCN2C(=S)NC[C@@H]2c2ccccc2)cc(C(F)(F)F)c1 | . | . | . | -0.79 | . | .
O=C(Nc1ccc(OC(=O)c2ccco2)cc1)c1ccco1 | -2 | 0.071 | -2 | -1.2 | 0.18 | 0.72
CCOc1cc(S(=O)(=O)N2CCCCC2)ccc1Cl | 6 | -4* | 10 | . | . | .
C#CC(CC)(CC)NC(=S)Nc1cccc(C(C)=O)c1 | . | . | . | 1.7 | . | .
Cn1c(=O)[nH]c(=O)c2c1nc(Br)n2Cc1ccccc1Cl | 4 | 2.3 | -4 | -0.96 | -0.81 | -0.41
Cc1cc(C(=O)N2CCC(C(F)(F)F)n3nccc32)on1 (stereo not given) | 2 | -0.0046 | 9 | -2.9* | 0 | -0.023
